# In PubChem BioAssay (EPA / NIEHS):
# Active and inactive are the calls of the source. The calls were made as follows: active = hit-call score of the fitted dose curve at least 0.9, where 1 is the maximum; inactive = score below 0.9.
# Key:
# Settings in all cases: mRNA level, 48 h; actives raise or lower the signal
# [1] = read-out: Potassium channel subfamily K member 1 (KCNK1), KCNK1 (gene 3775); test: LTEA_HepaRG_KCNK1: Life Technologies and Expression Analysis (LTEA) Assay for Potassium channel subfamily K member 1 (KCNK1) using HepaRG (AID 2283511)
# How it was run: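 Differentiated HepaRG cells, 48 h exposure in serum-free induction medium with 0.5% DMSO; 8 concentrations, half-log from 100 uM, duplicate. KCNK1 mRNA by qRT-PCR, normalized to ACTB, GAPDH, POLR2A; bidirectional fit vs DMSO.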
# [2] = read-out: Keratin 19 (KRT19), KRT19 (gene 3880); test: LTEA_HepaRG_KRT19: Life Technologies and Expression Analysis (LTEA) Assay for Keratin 19 (KRT19) using HepaRG (AID 2283512)
# How it was run: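 KRT19 transcript levels, measured by Fluidigm qRT-PCR against three housekeeping genes, are fitted for gain or loss of signal relative to DMSO. Human HepaRG cells receive test chemicals (top 100 uM, half-log steps, 0.5% DMSO) for 48 hours.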
# [3] = read-out: Lipase C (LIPC), LIPC (gene 3990); test: LTEA_HepaRG_LIPC: Life Technologies and Expression Analysis (LTEA) Assay for Lipase C (LIPC) using HepaRG (AID 2283514)
# How it was run: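 HepaRG cells, 48 h after plating, treated in duplicate for 48 h in serum-free induction medium over 8 half-log concentrations from 100 uM, 0.5% DMSO. LIPC mRNA by TaqMan qRT-PCR normalized to ACTB/GAPDH/POLR2A; bidirectional fit versus DMSO.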
# [4] = read-out: Lipoprotein lipase (LPL), LPL (gene 4023); test: LTEA_HepaRG_LPL: Life Technologies and Expression Analysis (LTEA) Assay for Lipoprotein lipase (LPL) using HepaRG (AID 2283515)
# How it was run: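 Differentiated HepaRG cells, plated 48 h, then exposed 48 h in serum-free induction medium to 8 concentrations (top 100 uM, half-log steps) in 0.5% DMSO, duplicate. LPL mRNA measured by qRT-PCR, normalized to ACTB, GAPDH and POLR2A.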
# [5] = read-out: MicroRNA 122 (MIR122), gene 406906; test: LTEA_HepaRG_MIR122: Life Technologies and Expression Analysis (LTEA) Assay for MicroRNA 122 (MIR122) using HepaRG (AID 2283516); also: the transcript read is the microRNA miR-122
# How it was run: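 Differentiated human HepaRG cells were exposed 48 h in serum-free induction medium to eight half-log concentrations (top 100 uM, 0.5% DMSO). Transcript level was measured by TaqMan qRT-PCR, normalized to ACTB, GAPDH and POLR2A, and fitted bidirectionally versus DMSO.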
# [6] = read-out: matrix metalloproteinase-10 (MMP10), MMP10 (gene 4319); test: LTEA_HepaRG_MMP10: Life Technologies and Expression Analysis (LTEA) Assay for matrix metalloproteinase-10 (MMP10) using HepaRG (AID 2283517)
# How it was run: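 Differentiated HepaRG cells in serum-free induction medium exposed 48 h in duplicate to 8-point half-log series up to 100 uM in 0.5% DMSO. mRNA quantified by qRT-PCR, normalised to ACTB, GAPDH, POLR2A; bidirectional fit versus DMSO.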
# [7] = read-out: MYC, MYC (gene 4609); test: LTEA_HepaRG_MYC: Life Technologies and Expression Analysis (LTEA) Assay for MYC using HepaRG (AID 2283518)
# How it was run: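 HepaRG, ~100,000 cells/well, collagen I; 48 h plating; serum-free induction medium; 48 h dosing, duplicate, 100 uM top, half-log, 0.5% DMSO; total RNA → qRT-PCR MYC; gain/loss fit vs DMSO.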
# [8] = read-out: matrix metalloproteinase-3 (MMP3), MMP3 (gene 4314); test: LTEA_HepaRG_MMP3: Life Technologies and Expression Analysis (LTEA) Assay for matrix metalloproteinase-3 (MMP3) using HepaRG (AID 2283519)
# How it was run: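 HepaRG cells (~100,000/well) in serum-free induction medium were dosed in duplicate for 48 h with an 8-point half-log series from 100 uM, 0.5% DMSO. MMP3 mRNA was quantified by Fluidigm TaqMan qRT-PCR, normalized to three housekeeping genes.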
# [9] = read-out: Paternally Expressed 10 (PEG10), PEG10 (gene 23089); test: LTEA_HepaRG_PEG10: Life Technologies and Expression Analysis (LTEA) Assay for Paternally Expressed 10 (PEG10) using HepaRG (AID 2283520)
# How it was run: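 Differentiated HepaRG cells, plated 48 h then switched to serum-free induction medium, were exposed in duplicate for 48 h to eight half-log concentrations topping at 100 uM in 0.5% DMSO. PEG10 mRNA was quantified by TaqMan qRT-PCR, normalised to ACTB, GAPDH and POLR2A.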
# [10] = read-out: Protein phosphatase 2A (PPP2R4), PTPA (gene 5524); test: LTEA_HepaRG_PPP2R4: Life Technologies and Expression Analysis (LTEA) Assay for Protein phosphatase 2A (PPP2R4) using HepaRG (AID 2283522)
# How it was run: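 Differentiated HepaRG cells in serum-free induction medium were exposed in duplicate for 48 h to eight concentrations, top 100 uM with half-log dilutions, in 0.5% DMSO. PPP2R4 mRNA was quantified by TaqMan qRT-PCR, normalized to ACTB, GAPDH and POLR2A.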
# [11] = read-out: Phosphatase and tensin (PTEN), PTEN (gene 5728); test: LTEA_HepaRG_PTEN: Life Technologies and Expression Analysis (LTEA) Assay for Phosphatase and tensin (PTEN) using HepaRG (AID 2283523)
# How it was run: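 HepaRG cells, 48 h after plating, exposed in duplicate for 48 h in serum-free induction medium to 8 half-log concentrations up to 100 uM (0.5% DMSO). PTEN mRNA by qRT-PCR, normalized to ACTB, GAPDH, POLR2A; bidirectional fit versus DMSO.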
# [12] = read-out: solute carrier (SLC22A1), SLC22A1 (gene 6580); test: LTEA_HepaRG_SLC22A1: Life Technologies and Expression Analysis (LTEA) Assay for solute carrier (SLC22A1) using HepaRG (AID 2283524)
# How it was run: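 Differentiated human HepaRG cells in serum-free induction medium, exposed 48 h in duplicate to 8-point half-log series from 100 µM top in 0.5% DMSO. SLC22A1 mRNA by TaqMan qRT-PCR normalized to ACTB, GAPDH, POLR2A; bidirectional fit versus DMSO.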
# [13] = read-out: Pyruvate Dehydrogenase Kinase 4 (PDK4), PDK4 (gene 5166); test: LTEA_HepaRG_PDK4: Life Technologies and Expression Analysis (LTEA) Assay for Pyruvate Dehydrogenase Kinase 4 (PDK4) using HepaRG (AID 2283525)
# How it was run: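 HepaRG cells plated 48 h, then switched to serum-free induction medium and exposed in duplicate for 48 h to 8 half-log concentrations from 100 uM in 0.5% DMSO. PDK4 mRNA measured by qRT-PCR, normalized to ACTB, GAPDH and POLR2A; bidirectional fit versus DMSO.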
# [14] = read-out: NAD(P)H dehydrogenase [quinone] 1 (NQO1), NQO1 (gene 1728); test: LTEA_HepaRG_NQO1: Life Technologies and Expression Analysis (LTEA) Assay for NAD(P)H dehydrogenase [quinone] 1 (NQO1) using HepaRG (AID 2283526)
# How it was run: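 Differentiated HepaRG cells, plated 48 h and then switched to serum-free induction medium, were exposed in duplicate for 48 h to 8-point half-log concentrations up to 100 uM in 0.5% DMSO. mRNA measured by qRT-PCR, normalized to ACTB, GAPDH, POLR2A; bidirectional fit versus DMSO.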
# [15] = read-out: Nuclear factor erythroid 2-related factor 2 (Homo sapiens) (UniProt Q16236); test: LTEA_HepaRG_NFE2L2: Life Technologies and Expression Analysis (LTEA) Assay for Nuclear factor erythroid 2-related factor 2 (NFE2L2) Transcription Factor using HepaRG (AID 2283527);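 as to outcome: TaqMan qRT-PCR transcript level normalised to ACTB GAPDH and POLR2A housekeeping genes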
# How it was run: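 Differentiated human HepaRG cells, serum-free induction medium, exposed 48 h in duplicate to eight half-log concentrations up to 100 uM in 0.5% DMSO. NFE2L2 mRNA by Fluidigm TaqMan qRT-PCR, normalised to ACTB, GAPDH, POLR2A; bidirectional change versus DMSO.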
# [16] = read-out: succinate dehydrogenase complex iron sulfur subunit B (SDHB), SDHB (gene 6390); test: LTEA_HepaRG_SDHB: Life Technologies and Expression Analysis (LTEA) Assay for succinate dehydrogenase complex iron sulfur subunit B (SDHB) using HepaRG (AID 2283528)
# How it was run: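 Readout is SDHB transcript level by qRT-PCR, normalised to three housekeeping genes and fitted bidirectionally against 0.5% DMSO vehicle. Human HepaRG cells were treated for 48 h at up to 100 uM.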
# [17] = read-out: solute carrier (SLCO1B1), SLCO1B1 (gene 10599); test: LTEA_HepaRG_SLCO1B1: Life Technologies and Expression Analysis (LTEA) Assay for solute carrier (SLCO1B1) using HepaRG (AID 2283530)
# How it was run: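 HepaRG, serum-free induction medium, 48 h dosing, 8-pt half-log from 100 uM, 0.5% DMSO vehicle, duplicates. Readout: SLCO1B1 mRNA, qRT-PCR, ACTB/GAPDH/POLR2A normalization; up or down fit vs DMSO.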
# [18] = read-out: Nuclear factor NF-kappa-B p105 subunit (Homo sapiens) (UniProt P19838); test: LTEA_HepaRG_NFKB1: Life Technologies and Expression Analysis (LTEA) Assay for Nuclear Factor Kappa B Subunit 1 (NFKB1) using HepaRG (AID 2283521);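 also: TaqMan qRT-PCR transcript normalised to ACTB GAPDH and POLR2A housekeeping genes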
# How it was run: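 HepaRG, 48 h exposure; 8-pt half-log series from 100 uM in 0.5% DMSO; duplicates. Readout: NFKB1 mRNA by qRT-PCR (Fluidigm arrays), housekeeping-normalized. Gain/loss fit vs DMSO baseline.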
# Chain of Nuclear factor erythroid 2-related factor 2 (Homo sapiens) (Q16236 whole entry, looked up): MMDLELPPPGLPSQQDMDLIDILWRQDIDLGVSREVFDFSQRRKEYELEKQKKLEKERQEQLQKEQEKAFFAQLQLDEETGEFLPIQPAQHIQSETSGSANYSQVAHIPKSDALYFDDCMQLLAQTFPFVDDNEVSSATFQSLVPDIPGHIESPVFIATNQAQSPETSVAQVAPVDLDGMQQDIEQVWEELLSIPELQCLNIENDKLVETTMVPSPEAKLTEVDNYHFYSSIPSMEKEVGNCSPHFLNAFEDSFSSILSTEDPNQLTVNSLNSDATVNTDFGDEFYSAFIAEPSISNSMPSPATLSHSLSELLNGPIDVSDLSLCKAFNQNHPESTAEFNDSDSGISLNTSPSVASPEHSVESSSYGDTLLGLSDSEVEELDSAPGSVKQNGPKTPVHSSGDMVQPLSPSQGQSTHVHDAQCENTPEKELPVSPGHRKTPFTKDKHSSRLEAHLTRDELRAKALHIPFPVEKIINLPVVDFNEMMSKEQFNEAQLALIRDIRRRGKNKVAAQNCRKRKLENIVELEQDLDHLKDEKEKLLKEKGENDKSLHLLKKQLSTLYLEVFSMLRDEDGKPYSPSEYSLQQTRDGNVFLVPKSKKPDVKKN
# Chain of Nuclear factor NF-kappa-B p105 subunit (Homo sapiens) (P19838 whole entry, looked up): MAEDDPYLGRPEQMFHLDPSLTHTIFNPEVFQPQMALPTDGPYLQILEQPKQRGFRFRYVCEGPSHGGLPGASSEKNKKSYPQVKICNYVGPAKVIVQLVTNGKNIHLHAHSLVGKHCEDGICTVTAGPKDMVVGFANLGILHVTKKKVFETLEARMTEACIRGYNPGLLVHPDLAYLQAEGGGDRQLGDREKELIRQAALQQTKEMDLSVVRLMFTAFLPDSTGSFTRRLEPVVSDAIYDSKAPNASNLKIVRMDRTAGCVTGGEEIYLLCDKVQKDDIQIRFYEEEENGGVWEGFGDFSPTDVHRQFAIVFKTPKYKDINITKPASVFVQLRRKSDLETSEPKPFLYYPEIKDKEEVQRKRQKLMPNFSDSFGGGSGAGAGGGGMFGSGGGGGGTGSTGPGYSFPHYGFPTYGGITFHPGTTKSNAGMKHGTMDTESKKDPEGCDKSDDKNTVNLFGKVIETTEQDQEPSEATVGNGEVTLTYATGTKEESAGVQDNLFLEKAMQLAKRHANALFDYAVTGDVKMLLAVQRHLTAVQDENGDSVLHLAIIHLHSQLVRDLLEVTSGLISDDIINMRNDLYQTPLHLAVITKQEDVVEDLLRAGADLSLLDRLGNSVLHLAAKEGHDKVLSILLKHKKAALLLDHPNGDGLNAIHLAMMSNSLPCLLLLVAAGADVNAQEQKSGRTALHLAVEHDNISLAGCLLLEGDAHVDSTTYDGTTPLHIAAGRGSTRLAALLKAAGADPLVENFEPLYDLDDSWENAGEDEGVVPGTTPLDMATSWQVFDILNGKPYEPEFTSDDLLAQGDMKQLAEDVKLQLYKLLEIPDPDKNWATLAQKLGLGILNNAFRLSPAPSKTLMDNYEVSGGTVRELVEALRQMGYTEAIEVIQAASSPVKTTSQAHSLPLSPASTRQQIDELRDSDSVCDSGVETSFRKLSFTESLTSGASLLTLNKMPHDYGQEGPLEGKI
smiles,measurement,setting,value
Nc1ccc2ccccc2c1,outcome,[1],inactive
same,AC50,[2],5.98 µM (active)
same,outcome,[3],inactive
same,outcome,[4],inactive
same,outcome,[5],inactive
same,outcome,[6],inactive
same,AC50,[7],50 µM (active)
same,outcome,[8],inactive
same,outcome,[9],inactive
same,outcome,[10],inactive
same,outcome,[11],inactive
same,outcome,[12],inactive
same,outcome,[13],inactive
same,outcome,[14],inactive
same,AC50,[15],29.8 µM (active)
same,outcome,[16],inactive
same,outcome,[17],inactive
CC(Cl)(Cl)C(=O)O,outcome,[1],inactive
same,outcome,[2],inactive
same,outcome,[3],inactive
same,outcome,[4],inactive
same,outcome,[5],inactive
same,outcome,[6],inactive
same,outcome,[7],inactive
same,outcome,[8],inactive
same,outcome,[9],inactive
same,outcome,[10],inactive
same,outcome,[11],inactive
same,outcome,[12],inactive
same,outcome,[13],inactive
same,outcome,[14],inactive
same,outcome,[15],inactive
same,outcome,[16],inactive
same,outcome,[17],inactive
CCCCc1ccccc1,outcome,[1],inactive
same,outcome,[2],inactive
same,outcome,[3],inactive
same,outcome,[4],inactive
same,outcome,[5],inactive
same,outcome,[6],inactive
same,outcome,[7],inactive
same,outcome,[8],inactive
same,outcome,[9],inactive
same,outcome,[10],inactive
same,outcome,[11],inactive
same,outcome,[12],inactive
same,outcome,[13],inactive
same,outcome,[14],inactive
same,outcome,[15],inactive
same,outcome,[16],inactive
same,outcome,[17],inactive
CC(Cc1ccc(OCC(=O)O)cc1)NCC(O)c1csc(C(F)(F)F)n1 (stereo unspecified),outcome,[1],inactive
same,AC50,[2],0.138 µM (active)
same,outcome,[3],inactive
same,outcome,[4],inactive
same,outcome,[5],inactive
same,outcome,[6],inactive
same,outcome,[7],inactive
same,outcome,[8],inactive
same,AC50,[9],86.2 nM (active)
same,outcome,[10],inactive
same,outcome,[11],inactive
same,outcome,[12],inactive
same,outcome,[13],inactive
same,outcome,[14],inactive
same,outcome,[15],inactive
same,outcome,[16],inactive
same,outcome,[17],inactive
ClC(Cl)c1ccccc1,outcome,[1],inactive
same,outcome,[2],inactive
same,outcome,[3],inactive
same,outcome,[4],inactive
same,outcome,[5],inactive
same,outcome,[6],inactive
same,outcome,[7],inactive
same,outcome,[8],inactive
same,outcome,[9],inactive
same,outcome,[18],inactive
same,outcome,[10],inactive
same,outcome,[11],inactive
same,outcome,[12],inactive
same,outcome,[13],inactive
same,outcome,[14],inactive
same,outcome,[15],inactive
same,outcome,[16],inactive
same,outcome,[17],inactive
